D2 PAM-1: HTS Assay for Positive Allosteric Modulators of the Human D2 Dopamine Receptor: Primary Screen for Potentiators. 0.34% of 340,000 active. AID 485347, 2010. HEK293 T-REx D2, calcium flux, EC20 dopamine potentiation. D(2) dopamine receptor (Homo sapiens), P14416. potentiation, % at 10 µM;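 active = potentiation over 3 SD above the plate norm, cut at about 30% in these data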; also: 0% is about no effect
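Calcium flux readout, no-wash dye, 1 read/s. Inducible HEK293 Trex D2 line, overnight 30 C. Compound alone 180 s (agonist flags), then EC20 dopamine, another 180 s to score potentiation.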
D2 antagonist: HTS Assay for Allosteric Antagonists of the Human D2 Dopamine Receptor: Primary Screen for Antagonists | HEK293 TREx D2 cells, calcium flux, dopamine EC80 | 2% of 340,000 active | inhibition, % at 10 µM; in the data active = inhibition above about 30%; inactive = below that, where a call was filed; also: 0% is about no effect
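Compounds are added to dye-loaded, induced HEK293 T-REx cells coupled to calcium release via D2; after a 3 min kinetic read an EC80 dopamine stimulus is given and fluorescence is recorded for 3 more min.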
D2 ag-1: Beta-Arrestin HTS for Positive Allosteric Modulators of the Human D2 Dopamine Receptor: Agonists | activation, % (test concentration not listed) | AID 624465, 2012 | 0.084% of 360,000 active | D(2) dopamine receptor (Homo sapiens), P14416 | DiscoveRx PathHunter D2 beta-arrestin, luminescence, 90 min; 100% = 57 uM dopamine signal; in the data active = activation above about 40%; inconclusive = between about 15% and that limit
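DiscoveRx PathHunter D2 beta-arrestin cells (2,100/well) attached overnight, then compound-stimulated 90 min at 37 C in HBSS/10 mM HEPES/0.1% Tween-20 buffer; beta-galactosidase complementation read by luminescence after 1 h at ambient temperature. Dopamine 57 uM final (EC100) as control.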
D2 PAM-2: Beta-Arrestin HTS for Positive Allosteric Modulators of the Human D2 Dopamine Receptor: Potentiators; D(2) dopamine receptor (Homo sapiens), P14416; DiscoveRx D2 beta-arrestin cells, luminescence, 90 min; 100% = 57 uM dopamine signal; potentiation, % (test concentration not listed); 0.23% of 360,000 active; AID 624464, 2012; in the data active = potentiation above about 50%; inconclusive = mostly about 30% to 49%
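D2 cells co-treated with compound plus 50 nM dopamine (EC20) for 90 min at 37 deg C to detect potentiation. Beta-arrestin recruitment was read as enzyme-fragment luminescence after 1 h at ambient temperature. Full response was set by 57 uM dopamine.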
D2 ag-2: HTS Assay for Allosteric Agonists of the Human D2 Dopamine Receptor: Primary Screen for Agonists; activation, % at 2 µM; AID 485358, 2010; HEK293 T-REx D2 cells, calcium flux agonist mode; 0.53% of 340,000 active; D(2) dopamine receptor (Homo sapiens), P14416;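 active = activation over 3 SD above normal in the single-dose calcium agonist read, cut at about 30% in these data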; also: 0% is about no effect
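Agonism scored from kinetic calcium signal (1 read/sec, 180 s) following compound pin transfer, after a 10 s baseline. Cells: HEK293 Trex line expressing inducible D2 receptor coupled to calcium, dye-loaded after overnight culture at 30 C.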
D3 ag: qHTS of D3 Dopamine Receptor Agonist: D3 Dopamine Receptor B-arrestin Agonist Confirmatory Assay; shares compounds with D2 ag-2; Potency, µM (doses to about 76.9 µM), for inactives: top-dose activation, hits mostly activators; 4% of 2,300 active; DiscoveRx D3 beta-arrestin cells, luminescence, 90 min;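 also: potency is read from the fitted curve at half-maximal effect; 100% = dopamine control response; nearly all actives have a fitted effect of over 70% in size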
Target sequence (P35462 whole entry, looked up): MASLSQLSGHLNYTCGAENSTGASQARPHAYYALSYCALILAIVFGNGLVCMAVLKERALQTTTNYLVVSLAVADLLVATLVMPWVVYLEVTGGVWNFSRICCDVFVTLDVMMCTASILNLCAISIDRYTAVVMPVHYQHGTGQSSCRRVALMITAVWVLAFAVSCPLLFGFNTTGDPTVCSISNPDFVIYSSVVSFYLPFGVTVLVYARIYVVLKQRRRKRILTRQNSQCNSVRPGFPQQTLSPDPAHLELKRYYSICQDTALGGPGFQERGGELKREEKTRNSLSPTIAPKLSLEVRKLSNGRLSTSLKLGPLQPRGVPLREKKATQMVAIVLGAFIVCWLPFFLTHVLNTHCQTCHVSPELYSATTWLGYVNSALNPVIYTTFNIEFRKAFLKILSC
D2 ag-3: qHTS of D3 Dopamine Receptor Agonist: D2 Dopamine Receptor B-arrestin Agonist Counterscreen | DiscoveRx PathHunter D2 beta-arrestin, luminescence, 90 min; response scale: percent relative to full dopamine signal | AID 720507, 2013 | 5.9% of 2,300 active | Potency, µM (titrated, usually from 76.9 µM), inactives show at the highest dose activation, most hits filed as activators | shares compounds with D2 ag-2; also: potency is read from the fitted curve at half-maximal effect; % of control where 0% means no effect; nearly all actives have a fitted effect of over 70% in size
The depositor's hits bear a star; ? = inconclusive; . = no result given. Compounds with a hit are over-represented: about 2.4% of the library has one in this group of screens. Unless noted, calls follow the shape of the dose curve; as a rule, active = well fitted activation curve with a large enough effect; inconclusive = small, poorly fitted or top-dose-only effect; inactive = flat fitted curve, though single readings scatter.

SMILES | D2 PAM-1 | D2 antagonist | D2 ag-1 | D2 PAM-2 | D2 ag-2 | D3 ag | D2 ag-3
O=C(CCN1CCN(c2ccccc2)CC1)N/N=C/c1ccccc1OC(F)F | -22 | 88* | ? | 9 | 75* | -5% | ?
CCc1noc(C)c1C(=O)NNC(=O)c1cc(OC)cc(OC)c1 | -8 | -21 | 0 | -1 | 2 | -3% | -4%
CC(=O)c1cc2c(C)c(C(=O)c3ccccc3)oc2cc1O | -10 | -9 | -3 | -27 | 36* | 1% | -2%
COc1c(F)c(F)c(C(=O)O)c(Nc2ccc(C)cc2)c1F | 2 | -1 | -1 | -14 | 1 | . | .
CCCC(C)C(=O)Nc1ncc(S(=O)(=O)c2ccc([N+](=O)[O-])cc2)s1 (stereo not given) | 10 | 19 | 14 | 11 | 23 | ? | 24%
Cc1ccccc1CN1CCN(C(C)C(=O)NNC(=O)c2ccc(F)cc2)CC1 (stereo not given) | -15 | 25 | 1 | -3 | 58* | -9% | 10%
c1ccc(CN2CCN(c3ncnc4nc[nH]c34)CC2)cc1 | -22 | 68* | 10 | 8 | 81* | 3% | ?
CCc1nc2ccc(C(=O)NCCCN3CCN(c4ccccc4F)CC3)cc2nc1CC | -20 | 88* | 6 | -20 | 17 | 24% | 16%
O=C(Nc1c(C(=O)N2CCCCC2)cnn1-c1ccccc1)c1ccccc1F | 1 | -16 | -3 | -9 | 1 | . | .
Cc1ccc(C(=O)Nc2nc(-c3ccccc3)c(-c3ccccc3)o2)cc1 | -12 | -22 | 0 | -24 | -1 | . | .
COc1ccc(Cl)cc1NC(=O)NCc1ccco1 | -16 | 18 | -5 | -11 | 0 | . | .
CCc1nnc(NC(=O)c2ccc(-c3ccc(C(C)=O)cc3)o2)s1 | -14 | 11 | 0 | -2 | -2 | -7% | -1%
COc1ccccc1NC(=O)C(Cc1ccccc1)NS(=O)(=O)c1ccc2c(c1)CCN2C(C)=O (stereo not given) | -5 | . | . | . | -1 | . | .
Oc1ccc(CNCC2COc3ccccc3O2)cc1 (stereo not given) | -28 | 185* | 11 | -28 | 68* | -4% | 19%
CCOC(=O)CCc1c(C)nc2cc(-c3cc(OC)cc(OC)c3)[nH]n2c1=O | . | . | . | . | 7 | . | .
COc1cc(C(CC(=O)NCc2ccccc2Cl)N2Cc3ccccc3C2=O)cc(OC)c1OC (stereo not given) | -1 | . | . | . | 0 | . | .
CCOC(=O)N1CCN(CC(=O)Nc2c(C(=O)OC)[nH]c3cc(C)ccc23)CC1 | -12 | . | 15 | -7 | . | ? | 16%
Cc1cc(C)n(-c2nc(C)nc(NCc3ccccc3)n2)n1 | 1 | 7 | -4 | -43 | 3 | . | .
O=C(/C=C/c1ccccc1)NCC(=O)N/N=C/c1cccs1 | -19 | 3 | -3 | -4 | 43* | -9% | -1%
Cc1cccc(Cn2c(=O)oc3ccc(C)cc32)c1 | 11 | 31* | 3 | -4 | 24 | -8% | -2%
CC(=O)CC(C)(C)Nc1nc2ccc([N+](=O)[O-])cc2o1 | 2 | 39* | -2 | -6 | 0 | -8% | -2%

Source: PubChem (National Center for Advancing Translational Sciences (NCATS))
